Compound activity (PubChem)
RGS4 inh: inhibitors of human regulator of G protein signaling 4; P49798; Transcreener GDP fluorescence polarization, RGS4-accelerated GTP hydrolysis; Potency, µM (titrated, usually from 114 µM), for inactives: top-dose activity change, negative = inhibition, most hits filed as inhibitors; 390,000 compounds, 0.039% hits; AID 504845; note: % is set by controls: 0 for no effect and ±100 for the full control effect; nearly all actives have a fitted effect of over 75% in size
Target sequence (P49798 whole entry, looked up): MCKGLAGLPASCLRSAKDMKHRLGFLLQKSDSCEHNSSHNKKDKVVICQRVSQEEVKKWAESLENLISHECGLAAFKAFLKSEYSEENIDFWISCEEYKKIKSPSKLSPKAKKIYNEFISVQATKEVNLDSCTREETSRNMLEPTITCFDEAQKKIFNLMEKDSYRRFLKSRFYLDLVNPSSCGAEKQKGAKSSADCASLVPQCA
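MLSMR compounds (23 nl, pin-transferred) preincubated 10 min at room temperature with a 500nM (2x) first reagent, then RGS4 at 900nM (2x) plus Transcreener GDP mix added; fluorescence polarization (620/688 nm) read before and after 90 min at 30 °C.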
MCF10A rerep: DNA re-replication induction in MCF 10a cells; MCF 10A DNA re-replication, Hoechst nuclear intensity, 48 h; Potency, µM (doses to about 46.1 µM), for inactives: at the highest dose activity, positive = re-replication, usual class: activators; 350,000 compounds, 2.9% hits; note: % of control where 0% means no effect; nearly all actives have a fitted effect of over 50% in size
KB-V1 MDR tox: KB-V1 MDR subline cytotoxicity; KB-V1 MDR cells viability, CellTiter-Glo, 72 h; Potency, µM (top dose mostly 46.1 µM), most hits filed as cytotoxic; 400,000 compounds, 3.4% hits; AID 1347076; note: % is set by controls: 0 for no effect and ±100 for the full control effect; nearly all actives have a fitted effect of over 60% in size
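Compound-treated KB-V1 multidrug-resistant cells, 72 h, 37 degrees C; viability by CellTiter-Glo. Fitted qHTS curves give the values.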
SW480 rereplic: induces DNA re-replication in SW480 colon adenocarcinoma cells | Potency, µM (top dose mostly 46.1 µM), without a hit: at the highest dose re-replication activation, actives largely listed as activators | AID 624297 | 340,000 compounds, 1.8% hits | SW480 DNA re-replication, Hoechst DNA content imaging, 48 h; note: % of control where 0% means no effect; nearly all actives have a fitted effect of over 55% in size
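Hoechst fluorescence of nuclei (405 nm excitation, 500-530 nm emission) measured by plate-scanning imager after 48 hr compound exposure at 37 C; re-replication scored as increased number of nuclei with elevated intensity.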
KB-3-1 cytotox: kills parental KB-3-1 adenocarcinoma cells; 400,000 compounds, 1.4% hits; Potency, µM (top dose mostly 46.1 µM), usual class: cytotoxic; AID 1347075; KB-3-1 viability, CellTiter-Glo ATP luminescence, 72 h; note: % is set by controls: 0 for no effect and ±100 for the full control effect; nearly all actives have a fitted effect of over 60% in size
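Cytotoxicity in the drug-sensitive parental line KB-3-1 was scored as loss of CellTiter-Glo luminescence following 72 h incubation with compound. Values come from curve fitting of normalized concentration-response data.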
TSG101-PTAP inh: blocks PTAP/TSG101 interaction to inhibit HIV-1 budding | 340,000 tested, under 10 active | Q99816 | AID 493005 | Fluorescence polarization, FITC-PTAP peptide / Tsg101 binding | Potency, µM (highest dose often 115 µM), inactives show at the highest dose activity change, negative = inhibition, hits mostly inhibitors; active = well fitted inhibition curve with a large enough effect in the main read-out, with a control signal flat, not every such curve was filed as active; inconclusive = small, poorly fitted or top-dose-only effect, or effect the other way, or a change in a side signal; inactive = no such curve, though single readings can be large or run the other way; note: % of control where 0% means no effect
Target sequence (Q99816 whole entry, looked up): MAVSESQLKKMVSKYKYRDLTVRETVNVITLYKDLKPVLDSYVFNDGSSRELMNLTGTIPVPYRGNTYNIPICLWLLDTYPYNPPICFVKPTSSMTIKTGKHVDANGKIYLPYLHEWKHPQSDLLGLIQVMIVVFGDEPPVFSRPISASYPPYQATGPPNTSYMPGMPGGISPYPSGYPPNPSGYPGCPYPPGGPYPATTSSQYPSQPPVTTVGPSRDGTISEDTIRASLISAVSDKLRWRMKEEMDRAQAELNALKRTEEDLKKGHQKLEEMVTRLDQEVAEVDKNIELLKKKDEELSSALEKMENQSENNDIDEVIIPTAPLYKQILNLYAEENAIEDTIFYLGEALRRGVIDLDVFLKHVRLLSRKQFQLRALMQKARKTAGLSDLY
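Fluorescence anisotropy tracks displacement of a FITC-tagged PTAP peptide (50 nM) from the Tsg101 binding domain (10 uM), following a 20 min room-temperature incubation at pH 7.5.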
Starred values were filed as active, the others as inactive; i = inactive; ? = inconclusive; . = no result given; [ ] = dose if it differs, or a comment. This is a sample that favours compounds with a hit; in the whole collection about 6.6% have one here. Unless noted, calls come from the whole dose curve; as a rule, active = well fitted curve in the direction sought with a large enough effect; inconclusive = small, poorly fitted or top-dose-only effect, or another doubt; inactive = no such curve, though single readings can be large; an effect the other way counts as inactive or inconclusive. Potency is the fitted concentration of half-maximal effect.

SMILES	RGS4 inh	MCF10A rerep	KB-V1 MDR tox	SW480 rereplic	KB-3-1 cytotox	TSG101-PTAP inh
CCOC(=O)c1[nH]c(C)c(C(=O)N2CCOCC2)c1C	-4%	-4%	i	-3%	i	0%
CC(C)CCn1c(O)c(N=NC(=O)c2ccco2)c2ccccc21	23%	15%	13µM*	-5%	i	-3%
Cc1cc2cc(CCNS(=O)(=O)c3ccc(Br)cc3)c(=O)[nH]c2cc1C	20%	.	i	.	i	.
CCc1cccc(C)c1NC(=O)c1ccc(CN2CCc3ccccc3C2)cc1	-12%	19%	?	17%	i	-1%
Cc1ccc(S(=O)(=O)NCCC(=O)Nc2ccncc2)cc1C	15%	12%	i	0.65µM*	i	-2%
CCCc1cnc2c(c1SCC(=O)N1CCC(C)CC1)c(=O)n(C)c(=O)n2C	7%	.	i	.	i	.
COc1cc(Cl)c(C)cc1NC(=O)Cn1cnc2sc(C)c(S(=O)(=O)N3CCCCC3)c2c1=O	3%	.	i	.	i	.
CN(CC/C=C1/c2ccccc2CSc2ccccc21)CCCO	8%	13%	23µM*	?	i	-2%
Cc1nc(N2CCCCC2)sc1C(=O)c1ccc(SCCO)c([N+](=O)[O-])c1	?	?	15µM*	29%	i	-9%
COc1cccc(/C=C/C(=O)Nc2ccc(OC)nc2)c1	-4%	-8%	18µM*	-7%	?	-1%
C(=C/c1nccc2c1[nH]c1ccccc12)/c1ccc2c(c1)OCO2	?	?	i	21µM*	i	-10%
Cc1cc(NC(=O)c2c(C)noc2C)no1	8%	16µM*	i	?	i	-2%
CCN1CCN(c2nc3c(S(=O)(=O)c4ccc(Br)cc4)nnn3c3ccsc23)CC1	11%	.	.	.	.	.
Cc1c(C(=O)OCCOc2ccccc2)[nH]c2c1C(=O)CCC2	-10%[11.4 µM]	?	12µM*	8%	i	0%
CCOC(=O)c1cnc2ccccc2c1Nc1cccc(OC)c1	15%	.	?	.	i	.
COC(=O)Nc1sc2c(c1C(N)=O)CCCC2	.	.	i	.	i	.
O=C1c2ccccc2-c2cccnc21	19%	-2%	i	-10%	i	-7%
COC(=O)c1nn(-c2ccc(OC)cc2)c(=O)c2c(N)sc(C)c12	?	-4%	i	29µM*	i	-6%
O=C(CCCOc1ccccc1)N1CCc2ccccc2C1	-11%[11.4 µM]	-3%	i	-11%	i	-1%
Cc1ccc(F)cc1NC(=O)CSc1nc(-c2cccs2)cc(C(F)(F)F)n1	2%	.	i	.	i	.
CC(=O)n1cc(N(C(=O)CCl)c2ccc([N+](=O)[O-])cc2)c2ccccc21	-16%	?	?	16µM*	?	-5%
OCC1OC(n2cnc3c(NO)ncnc32)C(O)C1O (centres undefined)	-36%	.	i	.	?	.
COc1cccc(COc2ccccc2C2Nc3ccc(Br)cc3C(=O)N2NC(=O)c2ccncc2)c1 (centres undefined)	?	22%	8.2µM*	?	?	2%
Cc1cc(/C=C2\Cc3ccccc3C2=O)c(C)n1-c1ccccc1	?	21µM*	i	?	i	-5%
Cc1cccc(-n2ncc(C(=O)NCc3ccco3)c2C2CCN(C(=O)OC(C)(C)C)CC2)c1	18%	.	i	.	i	.
SMILES	RGS4 inh	MCF10A rerep	KB-V1 MDR tox	SW480 rereplic	KB-3-1 cytotox	TSG101-PTAP inh
CCOc1cc(CNC(=O)c2ccc3nc(C(C)C)oc3c2)cc(OCC)c1OCC	-9%	.	i	.	i	.
COc1ccc(OC)c(NC(=O)Cn2cc(C(=O)c3ccco3)c3ccccc32)c1	-11%	4%	23µM*	-2%	i	-7%
COC(=O)c1ccccc1S(=O)(=O)Nc1cc(=O)c2ccccc2[nH]1	.	.	i	.	i	.
COc1ccc(/C=C/C(=O)c2ccc3c4c(cccc24)CC3)cc1OC	1%	18µM*	16µM*	?	?	-2%
CCOC(=O)N1CCN(C(=O)COc2ccc3c(c2)C(=O)CC(C)(C)O3)CC1	16%	-2%	?	3%	i	-1%
CCOC(=O)c1[nH]c(C)c(C(=O)N2CCN(c3ccccc3)CC2)c1C	33%	4%	16µM*	1%	i	-6%
O=C(CSc1nc2ccccc2c(=O)n1CCC(=O)N1CCCCC1)NCc1ccccc1	20%	18%	2.1µM*	-2%	i	-3%
Cc1ccc(-c2csc(NC(=O)c3ccc([N+](=O)[O-])o3)n2)cc1	28%	4.1µM*	i	6.5µM*	?	-6%
OCCN(CCO)c1ncnc2c1sc1nc(N3CCOCC3)c3c(c12)CCCC3	13%	10%	i	-2%	i	-5%
CCOC(=O)c1[nH]c(C)c(C(=O)Nc2ccccc2C)c1C	3%	3.7µM*	i	?	?	-1%
CCN1CC2=C(OC(N)=C(C#N)C2c2ccccc2)/C(=C\c2ccccc2)C1 (centres undefined)	?	23µM*	i	?	?	-2%
Cc1cc(SCC(=O)Nc2nsc(-c3ccc(C(C)(C)C)cc3)n2)nc2ccccc12	-4%	.	.	.	.	.
CCCCS(=O)CC(O)COc1ccc(C(C)(C)C)cc1 (centres undefined)	42%	?	21µM*	2%	i	.
CN(Cc1nc(-c2ccncc2)no1)S(=O)(=O)c1ccccc1	5%[11.4 µM]	0%	i	-2%	i	-1%
CCc1ccc(CNC(=O)Cc2ccc(NC(=O)N3CCSc4ncccc43)cc2)cc1	-12%	.	i	.	i	.
COc1ccc(NS(=O)(=O)c2ccc3oc(SC4CCOC4=O)nc3c2)cc1 (centres undefined)	-20%	2.9µM*	i	?	i	2%
CCc1cc(C(=O)N2CCCC(C(=O)c3cccc4ccccc34)C2)n(C)n1 (centres undefined)	6%	18%	5.2µM*	-2%	21µM*	-2%
COC(=O)c1c(NC(=O)C2c3ccccc3Oc3ccccc32)sc(C)c1C	-2%	?	?	-5%	i	0%
